# Experimental data published in article PMC7862700, “An all-to-all approach to the identification of sequence-specific readers for epigenetic DNA modifications on cytosine”.
# Tests used:
# Assay in all cases: DAPPL (digital affinity profiling via proximity ligation, sequencing); 10 mM Tris-HCl pH 7.5, 50 mM NaCl, 1 mM DTT, 4% glycerol, room temperature, 30 min; GST-TFs on glutathione beads, 16-mer random dsDNA library, 0.1% formaldehyde crosslink after washing; high values mean tight binding
# [1] = biological target: T1, FEV (Homo sapiens, UniProt Q99581 1-238); details: protein: recombinant; tags: N-terminal GST; dsDNA, one strand shown
# T1 sequence: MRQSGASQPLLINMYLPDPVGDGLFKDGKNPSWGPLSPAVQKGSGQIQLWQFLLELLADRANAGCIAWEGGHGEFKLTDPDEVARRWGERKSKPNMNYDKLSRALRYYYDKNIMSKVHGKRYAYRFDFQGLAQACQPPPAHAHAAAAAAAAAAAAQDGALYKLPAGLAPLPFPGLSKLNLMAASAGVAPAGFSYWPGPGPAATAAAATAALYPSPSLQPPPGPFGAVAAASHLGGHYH
# How it was run: (§1)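 Binding signal is each hexamer's read frequency for a factor divided by its frequency in the tag-only sample. The factors were GST-fused human transcription factors from yeast, captured on glutathione beads, DNA-barcoded and pooled with that sample. Pools were incubated with 200 nmole of a random double-stranded 16-mer DNA library in Tris/NaCl/DTT/glycerol buffer at room temperature for 30 min, then washed, crosslinked with 0.1% formaldehyde, proximity-ligated with BsaI/T4 ligase (1 h, 37 °C), PCR-amplified and sequenced on an Illumina NextSeq500.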
# [2] = biological target: ETV5 (Homo sapiens, UniProt P41161 1-510); details: protein: recombinant; tags: N-terminal GST; dsDNA, one strand shown
# How it was run: as §1
# [3] = biological target: HSF1 (Homo sapiens, UniProt Q00613 1-529); details: protein: recombinant; tags: N-terminal GST; chain copies: 3; dsDNA, one strand shown
# How it was run: as §1
# [4] = biological target: T2, SPIC (Homo sapiens, UniProt Q8N5J4 1-248); details: protein: recombinant; tags: N-terminal GST; dsDNA, one strand shown
# T2 sequence: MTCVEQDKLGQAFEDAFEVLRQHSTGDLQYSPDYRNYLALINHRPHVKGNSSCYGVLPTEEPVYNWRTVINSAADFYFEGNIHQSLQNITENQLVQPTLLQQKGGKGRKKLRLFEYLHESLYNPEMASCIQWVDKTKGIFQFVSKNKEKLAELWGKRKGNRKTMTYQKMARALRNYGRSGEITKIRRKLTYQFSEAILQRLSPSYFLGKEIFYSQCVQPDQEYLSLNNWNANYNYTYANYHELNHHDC
# How it was run: as §1
# [5] = biological target: ELF4 (Homo sapiens, UniProt Q99607 1-663); details: protein: recombinant; tags: N-terminal GST; dsDNA, one strand shown
# How it was run: as §1
# [6] = biological target: T3, ELK4 (Homo sapiens, UniProt P28324-2 1-405); details: protein: recombinant; tags: N-terminal GST; dsDNA, one strand shown
# T3 sequence: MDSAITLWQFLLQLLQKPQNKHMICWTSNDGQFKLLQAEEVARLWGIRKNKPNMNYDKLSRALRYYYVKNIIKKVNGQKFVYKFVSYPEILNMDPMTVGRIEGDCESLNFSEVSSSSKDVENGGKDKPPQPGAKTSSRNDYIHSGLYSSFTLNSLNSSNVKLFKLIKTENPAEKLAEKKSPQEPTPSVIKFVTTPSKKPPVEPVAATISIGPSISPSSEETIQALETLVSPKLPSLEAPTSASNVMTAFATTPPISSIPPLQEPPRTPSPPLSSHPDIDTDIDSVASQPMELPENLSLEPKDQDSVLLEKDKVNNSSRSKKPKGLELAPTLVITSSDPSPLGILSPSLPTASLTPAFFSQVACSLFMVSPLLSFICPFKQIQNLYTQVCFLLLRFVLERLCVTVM
# How it was run: as §1
# [7] = biological target: T4, ETV2 (Homo sapiens, UniProt O00321 1-342); details: protein: recombinant; tags: N-terminal GST; dsDNA, one strand shown
# T4 sequence: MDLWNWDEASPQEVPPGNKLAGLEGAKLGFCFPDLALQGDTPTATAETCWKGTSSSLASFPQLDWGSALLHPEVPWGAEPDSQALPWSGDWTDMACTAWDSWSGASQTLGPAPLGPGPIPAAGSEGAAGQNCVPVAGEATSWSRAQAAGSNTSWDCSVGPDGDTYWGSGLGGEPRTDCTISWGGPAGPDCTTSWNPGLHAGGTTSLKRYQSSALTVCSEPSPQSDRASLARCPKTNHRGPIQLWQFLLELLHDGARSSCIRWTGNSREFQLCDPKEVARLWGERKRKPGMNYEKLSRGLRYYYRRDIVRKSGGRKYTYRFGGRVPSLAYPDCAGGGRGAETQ
# How it was run: as §1
# [8] = biological target: T5, ELF3 (Homo sapiens, UniProt P78545 1-371); details: protein: recombinant; tags: N-terminal GST; dsDNA, one strand shown
# T5 sequence: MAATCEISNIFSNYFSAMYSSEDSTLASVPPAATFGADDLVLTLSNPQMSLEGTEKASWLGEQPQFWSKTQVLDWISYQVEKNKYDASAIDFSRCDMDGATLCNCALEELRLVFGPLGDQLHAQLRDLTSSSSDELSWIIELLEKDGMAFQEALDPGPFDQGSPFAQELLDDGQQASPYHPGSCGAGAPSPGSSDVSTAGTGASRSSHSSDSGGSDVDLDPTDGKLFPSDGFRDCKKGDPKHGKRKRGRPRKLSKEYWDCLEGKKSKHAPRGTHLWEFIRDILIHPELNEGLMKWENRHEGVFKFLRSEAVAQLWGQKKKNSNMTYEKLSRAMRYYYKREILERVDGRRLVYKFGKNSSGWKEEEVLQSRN
# How it was run: as §1
# [9] = biological target: CRX (Homo sapiens, UniProt O43186 1-299); details: protein: recombinant; tags: N-terminal GST; dsDNA, one strand shown
# How it was run: as §1
# [10] = biological target: ETV1 (Homo sapiens, UniProt P50549 1-477); details: protein: recombinant; tags: N-terminal GST; dsDNA, one strand shown
# How it was run: as §1
# [11] = biological target: T6, ERF (Homo sapiens, UniProt P50548 1-548); details: protein: recombinant; tags: N-terminal GST; dsDNA, one strand shown
# T6 sequence: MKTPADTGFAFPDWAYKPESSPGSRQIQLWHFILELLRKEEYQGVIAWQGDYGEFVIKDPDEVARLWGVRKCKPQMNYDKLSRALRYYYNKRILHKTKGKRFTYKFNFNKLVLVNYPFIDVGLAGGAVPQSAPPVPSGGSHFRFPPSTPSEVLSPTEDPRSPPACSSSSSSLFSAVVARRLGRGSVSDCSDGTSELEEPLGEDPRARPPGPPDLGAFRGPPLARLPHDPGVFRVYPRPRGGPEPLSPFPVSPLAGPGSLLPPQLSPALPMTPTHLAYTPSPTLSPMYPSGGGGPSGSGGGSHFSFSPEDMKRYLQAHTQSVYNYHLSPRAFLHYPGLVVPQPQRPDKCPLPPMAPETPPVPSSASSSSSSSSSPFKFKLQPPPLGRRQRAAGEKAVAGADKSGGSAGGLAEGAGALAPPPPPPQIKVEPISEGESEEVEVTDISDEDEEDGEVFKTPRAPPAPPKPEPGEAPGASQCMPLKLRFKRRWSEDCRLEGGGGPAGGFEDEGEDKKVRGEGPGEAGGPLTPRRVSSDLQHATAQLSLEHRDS
# How it was run: as §1
# [12] = biological target: T7, ETV3L (Homo sapiens, UniProt Q6ZN32 1-361); details: protein: recombinant; tags: N-terminal GST; dsDNA, one strand shown
# T7 sequence: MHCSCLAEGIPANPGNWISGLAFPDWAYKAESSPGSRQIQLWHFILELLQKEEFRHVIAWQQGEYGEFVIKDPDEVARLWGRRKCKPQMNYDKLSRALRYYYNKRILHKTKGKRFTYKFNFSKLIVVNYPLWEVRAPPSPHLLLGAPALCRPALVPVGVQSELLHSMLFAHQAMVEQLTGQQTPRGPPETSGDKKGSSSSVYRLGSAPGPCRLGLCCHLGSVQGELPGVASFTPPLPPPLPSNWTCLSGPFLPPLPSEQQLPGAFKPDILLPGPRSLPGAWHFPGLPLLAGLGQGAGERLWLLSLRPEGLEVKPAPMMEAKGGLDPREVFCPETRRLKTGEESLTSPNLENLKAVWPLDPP
# How it was run: as §1
# [13] = biological target: T8, ETS2 (Homo sapiens, UniProt P15036 1-469); details: protein: recombinant; tags: N-terminal GST; dsDNA, one strand shown
# T8 sequence: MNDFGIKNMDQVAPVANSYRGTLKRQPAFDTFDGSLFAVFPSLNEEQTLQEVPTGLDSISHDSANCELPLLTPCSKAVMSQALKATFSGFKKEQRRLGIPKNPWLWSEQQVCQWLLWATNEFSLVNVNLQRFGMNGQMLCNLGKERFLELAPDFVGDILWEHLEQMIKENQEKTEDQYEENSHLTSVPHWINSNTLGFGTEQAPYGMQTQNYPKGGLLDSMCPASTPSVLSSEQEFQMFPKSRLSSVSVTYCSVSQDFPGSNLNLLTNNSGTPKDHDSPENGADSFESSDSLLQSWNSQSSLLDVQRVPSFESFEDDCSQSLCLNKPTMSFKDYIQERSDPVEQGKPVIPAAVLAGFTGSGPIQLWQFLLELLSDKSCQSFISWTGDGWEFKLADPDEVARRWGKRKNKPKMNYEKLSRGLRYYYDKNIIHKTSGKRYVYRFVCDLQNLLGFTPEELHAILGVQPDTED
# How it was run: as §1
# [14] = biological target: T9, SPDEF (Homo sapiens, UniProt O95238 1-335); details: protein: recombinant; tags: N-terminal GST; dsDNA, one strand shown
# T9 sequence: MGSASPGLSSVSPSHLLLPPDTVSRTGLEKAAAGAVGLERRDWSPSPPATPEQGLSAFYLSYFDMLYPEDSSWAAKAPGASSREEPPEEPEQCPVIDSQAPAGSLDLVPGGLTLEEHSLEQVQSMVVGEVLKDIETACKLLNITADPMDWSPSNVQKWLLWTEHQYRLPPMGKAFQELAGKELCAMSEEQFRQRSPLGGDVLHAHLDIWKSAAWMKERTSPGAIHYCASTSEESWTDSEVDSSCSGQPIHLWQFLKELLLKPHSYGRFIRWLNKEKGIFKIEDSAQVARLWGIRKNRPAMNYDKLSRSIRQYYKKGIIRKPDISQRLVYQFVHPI
# How it was run: as §1
# [15] = biological target: T10, ETV7 (Homo sapiens, UniProt Q9Y603 1-341); details: protein: recombinant; tags: N-terminal GST; dsDNA, one strand shown
# T10 sequence: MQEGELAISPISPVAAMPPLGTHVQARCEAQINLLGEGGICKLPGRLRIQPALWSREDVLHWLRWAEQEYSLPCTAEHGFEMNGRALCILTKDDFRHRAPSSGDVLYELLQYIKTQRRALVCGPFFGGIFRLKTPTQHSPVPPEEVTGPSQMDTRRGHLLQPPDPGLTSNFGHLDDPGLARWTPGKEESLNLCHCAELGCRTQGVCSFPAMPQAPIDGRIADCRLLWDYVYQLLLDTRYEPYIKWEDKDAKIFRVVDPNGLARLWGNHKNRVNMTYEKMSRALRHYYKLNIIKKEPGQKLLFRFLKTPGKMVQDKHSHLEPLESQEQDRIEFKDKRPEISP
# How it was run: as §1
# [16] = biological target: T11, ELF5 (Homo sapiens, UniProt Q9UKW6-2 1-255); details: protein: recombinant; tags: N-terminal GST; dsDNA, one strand shown
# T11 sequence: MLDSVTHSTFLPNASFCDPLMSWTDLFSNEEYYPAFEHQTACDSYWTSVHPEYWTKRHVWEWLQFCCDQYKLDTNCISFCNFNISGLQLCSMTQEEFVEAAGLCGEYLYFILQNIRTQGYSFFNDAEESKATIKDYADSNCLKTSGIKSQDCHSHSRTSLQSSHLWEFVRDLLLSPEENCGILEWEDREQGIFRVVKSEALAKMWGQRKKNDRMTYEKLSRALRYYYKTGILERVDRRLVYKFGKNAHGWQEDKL
# How it was run: as §1
# [17] = biological target: T12, ETV3 (Homo sapiens, UniProt P41162-2 1-143); details: protein: recombinant; tags: N-terminal GST; dsDNA, one strand shown
# T12 sequence: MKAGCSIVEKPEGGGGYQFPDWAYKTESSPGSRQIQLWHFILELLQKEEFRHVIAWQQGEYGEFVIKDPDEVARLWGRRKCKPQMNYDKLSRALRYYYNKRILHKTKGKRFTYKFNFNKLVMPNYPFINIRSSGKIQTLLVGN
# How it was run: as §1
# [18] = biological target: ETV6 (Homo sapiens, UniProt P41212 1-452); details: protein: recombinant; tags: N-terminal GST; dsDNA, one strand shown
# How it was run: as §1
# Sequence of CRX (O43186 whole entry): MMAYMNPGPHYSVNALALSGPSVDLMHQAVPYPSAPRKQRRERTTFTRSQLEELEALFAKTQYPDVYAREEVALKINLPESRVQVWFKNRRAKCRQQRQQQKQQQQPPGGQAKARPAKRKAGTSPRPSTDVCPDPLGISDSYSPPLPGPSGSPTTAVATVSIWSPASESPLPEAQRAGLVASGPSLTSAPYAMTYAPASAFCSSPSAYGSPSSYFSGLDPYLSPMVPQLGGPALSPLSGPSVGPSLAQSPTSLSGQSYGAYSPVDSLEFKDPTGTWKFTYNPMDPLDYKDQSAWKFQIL
# Sequence of ETV5 (P41161 whole entry): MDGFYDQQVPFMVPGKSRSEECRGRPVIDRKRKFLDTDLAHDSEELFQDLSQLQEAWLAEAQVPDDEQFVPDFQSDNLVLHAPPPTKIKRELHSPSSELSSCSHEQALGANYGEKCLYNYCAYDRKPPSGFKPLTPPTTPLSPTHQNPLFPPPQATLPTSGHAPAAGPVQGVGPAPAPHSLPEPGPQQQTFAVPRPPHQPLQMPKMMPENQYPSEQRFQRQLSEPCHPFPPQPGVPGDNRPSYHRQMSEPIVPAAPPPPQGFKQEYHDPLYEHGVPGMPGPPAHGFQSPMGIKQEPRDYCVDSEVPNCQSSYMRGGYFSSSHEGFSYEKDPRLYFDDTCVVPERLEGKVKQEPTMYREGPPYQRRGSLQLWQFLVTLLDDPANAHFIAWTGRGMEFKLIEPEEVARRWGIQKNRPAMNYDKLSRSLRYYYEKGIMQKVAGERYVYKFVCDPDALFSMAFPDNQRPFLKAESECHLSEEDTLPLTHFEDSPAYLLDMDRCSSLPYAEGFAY
# Sequence of ETV1 (P50549 whole entry): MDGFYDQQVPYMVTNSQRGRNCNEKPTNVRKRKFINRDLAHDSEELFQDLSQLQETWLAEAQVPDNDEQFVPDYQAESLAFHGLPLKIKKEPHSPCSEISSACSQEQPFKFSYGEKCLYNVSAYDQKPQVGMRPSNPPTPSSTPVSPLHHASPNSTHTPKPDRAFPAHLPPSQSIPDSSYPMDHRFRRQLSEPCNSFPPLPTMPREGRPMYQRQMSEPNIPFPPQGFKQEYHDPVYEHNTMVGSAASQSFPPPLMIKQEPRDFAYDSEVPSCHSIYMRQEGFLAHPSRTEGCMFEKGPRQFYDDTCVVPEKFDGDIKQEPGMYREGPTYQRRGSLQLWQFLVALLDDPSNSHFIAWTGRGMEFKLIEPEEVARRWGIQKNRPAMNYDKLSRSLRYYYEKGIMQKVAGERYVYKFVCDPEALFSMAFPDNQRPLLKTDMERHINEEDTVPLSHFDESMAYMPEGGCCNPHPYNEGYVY
# Sequence of ELF4 (Q99607 whole entry): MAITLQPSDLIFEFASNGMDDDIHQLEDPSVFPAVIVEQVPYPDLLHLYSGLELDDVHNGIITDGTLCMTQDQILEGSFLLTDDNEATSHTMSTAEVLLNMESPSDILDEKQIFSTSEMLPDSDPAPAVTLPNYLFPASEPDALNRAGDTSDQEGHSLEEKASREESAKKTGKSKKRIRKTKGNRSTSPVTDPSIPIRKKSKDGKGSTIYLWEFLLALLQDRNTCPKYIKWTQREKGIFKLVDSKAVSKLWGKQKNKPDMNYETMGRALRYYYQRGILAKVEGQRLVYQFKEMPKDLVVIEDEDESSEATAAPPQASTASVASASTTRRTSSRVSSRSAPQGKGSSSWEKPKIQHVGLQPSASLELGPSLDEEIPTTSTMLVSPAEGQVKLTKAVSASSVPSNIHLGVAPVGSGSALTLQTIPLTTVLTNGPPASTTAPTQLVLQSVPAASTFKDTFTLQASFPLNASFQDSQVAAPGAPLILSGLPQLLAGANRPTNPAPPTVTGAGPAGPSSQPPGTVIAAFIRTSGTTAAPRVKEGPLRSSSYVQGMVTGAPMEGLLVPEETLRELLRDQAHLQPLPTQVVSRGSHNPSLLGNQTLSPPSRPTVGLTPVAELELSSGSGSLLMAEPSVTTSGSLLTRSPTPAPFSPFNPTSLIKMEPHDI
# Sequence of HSF1 (Q00613 whole entry): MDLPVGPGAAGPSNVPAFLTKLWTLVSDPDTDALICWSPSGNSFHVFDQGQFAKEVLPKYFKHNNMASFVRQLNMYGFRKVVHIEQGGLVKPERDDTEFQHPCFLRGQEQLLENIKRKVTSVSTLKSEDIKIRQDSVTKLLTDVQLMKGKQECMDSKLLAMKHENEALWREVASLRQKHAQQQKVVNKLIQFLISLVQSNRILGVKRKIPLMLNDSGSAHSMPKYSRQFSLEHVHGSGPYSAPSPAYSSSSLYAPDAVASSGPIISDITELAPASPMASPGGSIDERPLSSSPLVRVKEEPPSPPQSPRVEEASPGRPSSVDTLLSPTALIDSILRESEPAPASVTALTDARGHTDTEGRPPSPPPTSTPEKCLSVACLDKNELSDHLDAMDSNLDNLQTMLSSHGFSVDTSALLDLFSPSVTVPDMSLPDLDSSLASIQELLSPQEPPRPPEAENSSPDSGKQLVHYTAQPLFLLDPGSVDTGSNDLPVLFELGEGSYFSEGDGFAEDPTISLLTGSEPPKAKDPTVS
# Sequence of ETV6 (P41212 whole entry): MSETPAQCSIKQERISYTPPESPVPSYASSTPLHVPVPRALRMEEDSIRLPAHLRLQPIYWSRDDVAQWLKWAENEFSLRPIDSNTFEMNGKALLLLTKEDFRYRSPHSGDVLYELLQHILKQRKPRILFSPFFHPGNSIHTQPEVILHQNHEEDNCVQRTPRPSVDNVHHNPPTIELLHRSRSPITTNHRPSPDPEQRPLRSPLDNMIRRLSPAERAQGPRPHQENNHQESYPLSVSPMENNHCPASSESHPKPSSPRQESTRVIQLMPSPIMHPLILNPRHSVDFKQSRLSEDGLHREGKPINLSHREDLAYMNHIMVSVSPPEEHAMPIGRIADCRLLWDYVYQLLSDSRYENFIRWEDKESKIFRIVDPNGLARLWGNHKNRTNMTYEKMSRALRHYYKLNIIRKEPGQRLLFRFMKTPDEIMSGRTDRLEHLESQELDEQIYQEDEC
sequence,measurement,setting,value
CGTTTC,binding signal,[1],"1.98 fold enrichment (6-mer frequency, TF over GST control)"
same,binding signal,[2],"1.72 fold enrichment (6-mer frequency, TF over GST control)"
same,binding signal,[3],"1.24 fold enrichment (6-mer frequency, TF over GST control)"
same,binding signal,[4],"1.77 fold enrichment (6-mer frequency, TF over GST control)"
same,binding signal,[5],"1.8 fold enrichment (6-mer frequency, TF over GST control)"
same,binding signal,[6],"1.65 fold enrichment (6-mer frequency, TF over GST control)"
same,binding signal,[7],"1.41 fold enrichment (6-mer frequency, TF over GST control)"
same,binding signal,[8],"1.72 fold enrichment (6-mer frequency, TF over GST control)"
same,binding signal,[9],"1.06 fold enrichment (6-mer frequency, TF over GST control)"
same,binding signal,[10],"1.61 fold enrichment (6-mer frequency, TF over GST control)"
same,binding signal,[11],"1.74 fold enrichment (6-mer frequency, TF over GST control)"
same,binding signal,[12],"1.64 fold enrichment (6-mer frequency, TF over GST control)"
same,binding signal,[13],"1.74 fold enrichment (6-mer frequency, TF over GST control)"
same,binding signal,[14],"1.75 fold enrichment (6-mer frequency, TF over GST control)"
same,binding signal,[15],"1.98 fold enrichment (6-mer frequency, TF over GST control)"
same,binding signal,[16],"2.04 fold enrichment (6-mer frequency, TF over GST control)"
same,binding signal,[17],"1.83 fold enrichment (6-mer frequency, TF over GST control)"
same,binding signal,[18],"1.95 fold enrichment (6-mer frequency, TF over GST control)"
